Screening results as filed in PubChem BioAssay.
An excerpt weighted towards active compounds, which were near 3.9% of everything screened.
3CLpro inhibitor – SARS-CoV 3CLpro protease inhibition. inhibition, % at 6 µM. recombinant SARS-CoV 3CLpro, quenched FRET peptide cleavage. 290,000 compounds, 0.14% hits; in the data active = inhibition above about 12%
GDH-TPI inh – GDH-TPI coupled enzyme inhibition counter-screen. GDH-TPI coupled enzyme counterscreen, NADH absorbance. inhibition, % at 4.8 µM. 360,000 compounds, 1.2% hits. AID 588335; in the data active = inhibition above about 30%;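 note: 0% = DMSO wells and 100% = wells lacking the enzyme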
Vc quorum ag – quorum light induction in luxS cqsA deficient V. cholerae; activation, % at 18.7 µM; 350,000 compounds, 0.16% hits; V. cholerae BH1578 lux reporter, luminescence, 6 h; AID 588436; in the data active = activation mostly above about 9.7%, no sharp cut-off
Mtb FBA inh – Mtb fructose-bisphosphate aldolase inhibition. purified M. tuberculosis FBA, fluorescence read-out. inhibition, % at 1 µM. 360,000 compounds, 2.3% hits. AID 588726; in the data active = inhibition above about 27%;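 note: 0% = vehicle and 100% = reference inhibitor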
Target sequence (P9WQA3 whole entry, looked up): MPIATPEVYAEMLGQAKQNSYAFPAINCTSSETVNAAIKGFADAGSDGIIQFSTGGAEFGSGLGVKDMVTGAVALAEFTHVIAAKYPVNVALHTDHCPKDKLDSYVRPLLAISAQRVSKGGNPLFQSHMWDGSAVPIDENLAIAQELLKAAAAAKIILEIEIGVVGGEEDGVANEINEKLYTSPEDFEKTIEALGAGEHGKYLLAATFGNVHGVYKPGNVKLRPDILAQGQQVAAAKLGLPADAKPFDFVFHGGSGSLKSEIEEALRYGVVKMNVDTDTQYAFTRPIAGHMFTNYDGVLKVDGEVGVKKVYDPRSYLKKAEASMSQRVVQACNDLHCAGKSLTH
PrPC TRFRET – cell surface PrPC inhibition, primary TR-FRET screen. TR-FRET read-out. inhibition, % at 13.8 µM. 370,000 compounds, 0.43% hits; in the data active = inhibition above about 24%; note: 0% = median of the test wells and 100% = reference compound wells
* marks the source's active call; other numbers are inactive results; i = inactive; . = not tested or not shown; + = active, no number.

SMILES	3CLpro inhibitor	GDH-TPI inh	Vc quorum ag	Mtb FBA inh	PrPC TRFRET
CSc1ccc(/C=N/Nc2nc(C)cc(C)n2)cc1	-3.8	32.8*	i	-6.3	-9.6
CCOc1ccc(/C=N/N2C(=O)C(CC(=O)Nc3ccc(F)cc3F)SC2=NC)cc1OC (stereo unspecified)	-2.1	22.6	-0.3	-1.3	-3.6
COCC(=O)N1CCCC(C(=O)c2ccc(-c3ccccc3)c(F)c2)C1 (stereo unspecified)	-0.9	0.0	1.6	0.5	5.8
CCOC(=O)c1cc2ccc(OC)cc2oc1=O	0.0	42.5*	-2.2	+	1.9
COCc1ccc(-c2ccc3c(c2)c(C#Cc2ccsc2)c(-c2cc(OC)cc(OC)c2)n3C)cc1	.	33.5*	1.0	2.8	2.4
CCn1c(=O)n(CC)c2cc(N3CCCC3)c(NC(=O)c3cc(Cl)ccc3OC)cc21	5.2	4.3	-0.1	-0.3	6.5
CNC(=O)COC(=O)/C=C/c1nc2ccccc2s1	6.2	10.2	-1.3	4.9	-2.1
Nc1cc(S(=O)(=O)O)cc2ccc(S(=O)(=O)O)cc12	.	1.3	3.4	114.7*	-17.1
CCOc1ccc2nc(NC(=O)CN3C(=O)C4CCCCC4C3=O)sc2c1 (stereo unspecified)	.	1.1	i	-1.1	-3.7
Cc1c(C)c(C)c2[nH]c(-c3ccc4c(c3)OCO4)nc2c1C	-5.4	3.2	-0.5	173.2*	.
O=C(/C=C/c1ccco1)NC(=S)Nc1cc(-c2nc3ccccc3s2)ccc1Cl	-0.2	10.3	-0.5	1.9	8.3
Cc1cc(C)nc(NN=C(c2ccccc2)c2ccccc2)n1	2.3	13.8	i	-3.0	8.1
Cc1[nH]c2ccccc2c1/C=N/NC(=S)NC(C)C	0.6	37.6*	-2.8	-4.2	3.2
C=CCOc1ccc(/C=N/NC(=O)c2cc3c(OC)cc(OC)cc3[nH]2)cc1	7.1	31.7*	-1.6	9.0	9.4
O=C(O)COc1ccc2c3c(c(=O)oc2c1)CCCC3	-1.4	6.4	-0.3	0.4	0.7
Cc1ccc(-c2cc(C(=O)N3CC(C)CC(C)C3)c3ccccc3n2)o1 (stereo unspecified)	0.3	3.0	-0.2	24.4	-2.0
CC(C)(C)C(=O)Nc1ccc(S(=O)(=O)N2CCCC2)cc1	-1.5	5.6	-0.8	182.3*	-6.2
Cc1noc(/C=C/N(C)C)c1S(=O)(=O)N1CCCC(C(=O)Nc2ccc(F)cc2F)C1 (stereo unspecified)	-1.8	39.3*	-2.1	-5.8	0.0
O=C(NCc1ccco1)c1cnc2sccn2c1=O	-5.9	32.9*	-0.3	0.9	-6.8
O=C(Nc1nc2c(s1)CN(Cc1ccccc1)CC2)C1CCC1	-3.5	15.5	-0.4	9.2	-2.1
CCN(CC)CCNc1ncnc2c1sc1nc(N3CCOCC3)c3c(c12)CC(C)(C)SC3	-0.7	33.7*	1.4	7.1	-32.8
CCCCCC(=O)Nc1ccc(-c2csc(N)n2)cc1	-4.0	10.4	-0.3	-0.3	11.5
O=C(CN1C(=O)COc2ccc(Cl)cc21)NC1CC1	0.1	12.4	-0.8	2.6	6.2
O=C(NCc1ccccn1)c1cc2c(ccc3ccccc32)oc1=O	-2.0	16.9	-0.8	172.4*	-4.5
COc1cc(OC)cc(-c2c(C#Cc3ccsc3)c3cc(-c4cc(F)cc(F)c4)ccc3n2C)c1	.	7.6	1.3	-0.1	-1.2
SMILES	3CLpro inhibitor	GDH-TPI inh	Vc quorum ag	Mtb FBA inh	PrPC TRFRET
O=C(c1ccc2c(c1)N(Cc1ccc(F)cc1)CCS2)N1CCOCC1	-6.0	1.7	-0.2	18.4	5.6
COC(=O)N/N=C/c1cc(C)n(-c2ccccc2)c1C	-0.2	10.1	-2.7	-2.0	9.2
COc1cccc(CNC(=O)C2(C)Oc3ccccc3NC2=O)c1 (stereo unspecified)	-1.4	-0.4	11.1	1.4	-8.0
CC(C)(C)NC(=O)c1cc2c(ccc3ccccc32)oc1=O	0.5	4.9	i	79.6*	-5.4
COc1cc(/C=C/C2=NNC(=O)CC2)cc(OC)c1OC	-2.3	45.1*	-0.6	7.9	-11.5
COc1ccc(/C=N\NC(=O)c2ccccc2Br)cc1COc1ccccc1	3.0	12.0	-0.3	-0.8	2.5
CCCOc1ccc(/C=C/c2c([N+](=O)[O-])c(=O)n(C)c(=O)n2C)cc1	-4.2	39.2*	i	-1.5	4.0
C=CCn1c(O)c(N=NC(=S)Nc2ccc(OC)c(Cl)c2)c2ccccc21	4.9	45.7*	-0.4	0.1	-0.7
Cc1ccc(Nc2nc(-c3c(C)nc4ccccn34)cs2)cc1	4.7	6.0	-0.3	2.9	39.0*
CCOP(=O)(OCC)c1nc(Cc2ccccc2)oc1NCc1ccccc1	-1.8	5.7	i	-0.2	-1.6
COc1cc(OC)cc(-c2c(C#Cc3ccsc3)c3cc(-c4ccc5[nH]ccc5c4)ccc3n2C)c1	.	43.7*	2.8	12.0	6.8
COc1cc(OC)cc(C(=O)N[C@H](C(=O)NC2=NCCS2)C(C)C)c1	.	-1.1	i	-0.6	-5.7
COc1cc(/C=N/Nc2ncc(C(F)(F)F)cc2Cl)cc(OC)c1OC	-4.4	31.9*	-0.2	-3.1	2.9
Fc1ccc(-c2nc3c4ccccc4ccn3c2Cc2cccc(Cl)c2)cc1	.	.	.	3.6	-2.2
COc1ccc(N(CCC#N)C(=O)/C(C#N)=C\c2cccs2)cc1	-4.1	37.0*	-0.5	1.4	2.5
Cc1ccc2nc(-c3ccc(NC(=O)CSCC(=O)O)cc3)sc2c1	4.5	49.4*	-3.7	199.3*	18.2
N#Cc1cc2c(=O)n3ccccc3nc2n(-c2ccccc2Cl)c1=O	4.0	-3.5	-0.9	+	-17.1
COc1ccc2c(c1)CCc1cc(C(=O)O)sc1-2	0.2	22.7	-0.3	+	5.3
COc1ccc2cc3cc(C(=O)NCCN4CCc5ccccc5C4)oc3nc2c1	3.1	37.6*	0.9	188.1*	.
Cc1c(C)c2c(OCC(=O)NCC3CCC(C(=O)O)CC3)cc3c(c2oc1=O)CCC(C)(C)O3 (stereo unspecified)	.	7.6	-0.3	120.1*	-1.1
O=C(NCCN1CCOCC1)c1cc2c(=O)n3ccccc3nc2n1Cc1ccccc1	-4.4	15.9	-0.2	+	-10.9
COc1cc(-c2nnc(-c3ccco3)o2)ccc1OCc1ccccc1	3.6	8.2	-0.7	120.6*	-4.9
CCc1nnc(NC(=O)c2cc(S(=O)(=O)N(C)c3ccc(OC)cc3)ccc2Cl)s1	0.3	-3.9	5.0	1.8	3.3
O=C(/C=C/c1ccco1)Nc1nc(-c2ccccc2)cs1	1.8	2.6	-0.6	-0.9	-7.2
Nc1nccnc1C(=O)OCC(=O)N1CCN(S(=O)(=O)c2ccc(Cl)cc2)CC1	.	8.1	2.3	148.5*	6.3
CCC(C)(C(=O)Nc1ccc2c(c1)OCCO2)N(C(C)=O)c1ccc(C(N)=O)cc1 (stereo unspecified)	1.2	31.8*	-0.4	-1.3	0.1
Cc1c(C)c2c(OCC(=O)N3CCC(C(=O)O)CC3)cc3c(c2oc1=O)CCC(C)(C)O3	4.6	36.3*	-0.6	+	.
Cc1cccc(-c2cccc3c4c([nH]c23)[C@@H]2C[C@H](N(C)C(=O)C3CCCCC3)[C@H]([C@H](C)O)CN2CC4)c1	.	.	.	.	3.2
CN(Cc1ccccc1F)c1cc2c(c3c1ccn3C)C1CCC2C1 (stereo unspecified)	.	.	.	1.8	-1.9
